Among all 220,000 compounds or so, about 800 (0.36%) were called active. The list comes from a sample in which actives are over-represented; it also holds similar structures and randomly drawn compounds. Values without a mark were called inactive.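 Rule for the calls: active = inhibition above about 30% (limit read from the data); inactive = the rest.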

These results are taken from PubChem BioAssay AID782 (Emory University Molecular Libraries Screening Center, 2007).

Sequence of Eukaryotic translation initiation factor 4E (Mus musculus) + Eukaryotic translation initiation factor 4 gamma 1 (Homo sapiens) (P63073 whole entry, looked up, the tested form may be a part): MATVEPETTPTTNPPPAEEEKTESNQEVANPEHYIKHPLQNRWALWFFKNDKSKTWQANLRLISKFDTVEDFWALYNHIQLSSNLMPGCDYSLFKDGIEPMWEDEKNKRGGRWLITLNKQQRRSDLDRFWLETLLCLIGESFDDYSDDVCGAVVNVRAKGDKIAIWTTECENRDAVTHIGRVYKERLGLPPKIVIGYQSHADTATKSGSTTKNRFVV
Sequence of Eukaryotic translation initiation factor 4E (Mus musculus) + Eukaryotic translation initiation factor 4 gamma 1 (Homo sapiens) (Q04637 whole entry, looked up, the tested form may be a part): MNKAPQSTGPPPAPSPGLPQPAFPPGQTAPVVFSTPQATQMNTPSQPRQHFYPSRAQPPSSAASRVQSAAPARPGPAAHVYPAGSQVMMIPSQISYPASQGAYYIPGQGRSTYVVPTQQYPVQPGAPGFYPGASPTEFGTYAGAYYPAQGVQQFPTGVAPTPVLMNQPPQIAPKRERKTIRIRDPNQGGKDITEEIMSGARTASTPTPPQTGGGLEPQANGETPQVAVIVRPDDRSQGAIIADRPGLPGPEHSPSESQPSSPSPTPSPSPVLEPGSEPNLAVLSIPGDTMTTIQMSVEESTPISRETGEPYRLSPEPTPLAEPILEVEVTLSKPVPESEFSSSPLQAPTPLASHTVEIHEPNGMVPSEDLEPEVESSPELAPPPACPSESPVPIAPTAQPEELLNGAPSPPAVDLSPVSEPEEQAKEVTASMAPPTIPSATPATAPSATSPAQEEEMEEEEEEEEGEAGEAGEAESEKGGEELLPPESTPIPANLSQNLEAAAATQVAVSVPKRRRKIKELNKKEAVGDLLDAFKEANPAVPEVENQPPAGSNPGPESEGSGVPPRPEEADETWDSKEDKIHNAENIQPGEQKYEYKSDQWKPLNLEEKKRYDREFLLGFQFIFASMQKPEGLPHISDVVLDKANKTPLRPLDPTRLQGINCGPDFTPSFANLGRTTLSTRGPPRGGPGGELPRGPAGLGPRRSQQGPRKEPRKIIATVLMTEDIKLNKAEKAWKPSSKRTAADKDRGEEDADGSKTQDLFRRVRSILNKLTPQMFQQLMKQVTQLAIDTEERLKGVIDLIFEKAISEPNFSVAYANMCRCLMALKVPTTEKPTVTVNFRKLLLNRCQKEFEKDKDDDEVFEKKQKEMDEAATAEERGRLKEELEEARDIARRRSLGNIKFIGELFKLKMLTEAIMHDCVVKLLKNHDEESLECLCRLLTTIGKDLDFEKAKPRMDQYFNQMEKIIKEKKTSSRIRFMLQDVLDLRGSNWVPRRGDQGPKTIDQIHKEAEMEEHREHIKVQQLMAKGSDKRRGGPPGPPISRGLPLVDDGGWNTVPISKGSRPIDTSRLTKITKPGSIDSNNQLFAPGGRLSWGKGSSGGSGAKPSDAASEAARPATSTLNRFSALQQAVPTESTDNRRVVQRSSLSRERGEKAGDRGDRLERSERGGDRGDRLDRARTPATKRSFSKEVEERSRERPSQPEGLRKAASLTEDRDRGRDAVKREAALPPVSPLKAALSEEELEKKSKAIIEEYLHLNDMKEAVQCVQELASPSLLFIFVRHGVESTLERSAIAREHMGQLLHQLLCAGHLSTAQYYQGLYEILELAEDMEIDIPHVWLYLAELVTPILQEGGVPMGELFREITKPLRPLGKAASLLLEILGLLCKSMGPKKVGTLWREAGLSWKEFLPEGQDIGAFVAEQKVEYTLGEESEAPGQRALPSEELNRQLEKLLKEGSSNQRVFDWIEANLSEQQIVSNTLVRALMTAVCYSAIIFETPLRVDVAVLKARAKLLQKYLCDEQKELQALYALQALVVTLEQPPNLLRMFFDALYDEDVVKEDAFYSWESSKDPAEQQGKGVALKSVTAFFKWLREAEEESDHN

The experiment concerns the target Eukaryotic translation initiation factor 4E (Mus musculus) + Eukaryotic translation initiation factor 4 gamma 1 (Homo sapiens) (UniProt P63073+Q04637). The experiment in a line: eIF4E–eIF4G protein interaction inhibitors, primary screen, biochemical, uHTS, TR-FRET, eIF4GI fragment (AID 782).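 Note: 0% = full FRET control wells and 100% = background wells lacking eIF4GI fragment.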 Conditions: TR-FRET eIF4E-eIF4GI(517-606) binding, 2 h; at 21.7 µM; stronger effect = higher value.
Consider `CC1(C)Cc2c(C#N)c(N3CCNCC3)nc(-c3ccco3)c2CS1`, for which the inhibition was -1.83%.
As for `CC(=NCC1CCCO1)c1c(O)n(-c2ccccc2)c(=O)[nH]c1=O` (stereo not given), the figure is 58.1% (active).
For `COc1ccc(NC(=O)N2CCC3(CC2)OCCO3)c(OC)c1`, the inhibition was 1.55%.
Consider `Cc1ccc(-n2c(O)c(C=NCC3CCCO3)c(=O)[nH]c2=O)c(C)c1` (stereo not given), for which the inhibition was -0.86%.
Consider `CCC(=NCCc1ccccc1)c1c(O)n(C2CCCCC2)c(=O)[nH]c1=O`, for which the inhibition was -4.4%.
